{"source": "PubChem BioAssay (NCATS)", "note": "Records with an inconclusive call do not appear. Where a call stands in place of a potency, no number is given. Calls of active or inactive are those of the source. Calls come from the whole dose curve; as a rule, active = well fitted cell-killing curve with a large enough effect; inconclusive = small, poorly fitted or top-dose-only effect, or effect the other way; inactive = no such curve, though single readings can be large or run the other way.", "data": [{"assay": "Viability qHTS for spleen associated tyrosine kinase inhibitor (SYKi) naive MV4-11 cells (AID 1963823); note: nearly all actives have a fitted effect of over 40% in size; note: potency is the fitted concentration of half-maximal effect", "conditions": "MV4-11 AML viability, CellTiter-Glo luminescence, 72 h; series mostly up to 45 µM", "method_in_brief": "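SYK inhibitor-naive MV4-11 cells, 500 per well, exposed to compounds for 72 hr at 37 C, 5% CO2. Viability read as CellTiter-Glo luminescence after 10 min at room temperature.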", "values": [{"molecule": "CC1=CC(=O)C2C(C)(C)CC(O)CC2(C)C1CO", "note": "(stereo not given)", "Potency": "inactive"}, {"molecule": "COC(=O)C(CC1(O)c2ccccc2N2C(=O)C(C)(C)N(O)C21)n1cnc2ccccc2c1=O", "note": "(stereo not given)", "Potency": "inactive"}, {"molecule": "C[C@]12C[C@@H](O)[C@@H]3C[C@@]1(O[C@@H]1O[C@H](CO)[C@@H](O)[C@H](O)[C@H]1O)[C@]3(COC(=O)c1ccccc1)C(=O)O2", "Potency": "inactive"}, {"molecule": "CCC(C)(O)C(O)C(=O)OCc1ccc(O[C@@H]2O[C@H](CO)[C@@H](O)[C@H](O)[C@H]2O)cc1", "note": "(stereo not given in full)", "Potency": "inactive"}, {"molecule": "COc1ccc(NC(=O)c2ccc(-c3ccc(-c4nnc(C)o4)cc3C)cc2)cc1N1CCN(C)CC1", "Potency": "23.1 µM (active)"}, {"molecule": "C[C@@H]1C[C@H]2[C@@H]3CCC4=CC(=O)C=C[C@]4(C)[C@@]3(F)[C@@H](O)C[C@]2(C)[C@@]1(O)C(=O)COP(=O)(O)O", "Potency": "inactive"}, {"molecule": "C=CC(C)(O)CC/C=C(/C)C(=O)OC1C(OC2OCC(OC3OC(CO)C(O)C(O)C3O)C(OC3OCC(O)C(OC4OC(C)C(O)C(O)C4O)C3O)C2O)COC(OC(=O)C23CCC(C)(C)CC2C2=CCC4C5(C)CCC(OC6OC(CO)C(OC7OC(CO)C(O)C(OC8OCC(O)C(O)C8O)C7O)C(O)C6O)C(C)(C)C5CCC4(C)C2(C)CC3O)C1O", "note": "(stereo not given)", "viability (% of control)": "68.9% [at 4.97 µM] (inactive)"}, {"molecule": "OC[C@@]1(O)CO[C@@H](OC[C@H]2O[C@@H](Oc3c[nH]c4ccccc34)[C@H](O)[C@@H](O)[C@@H]2O)[C@@H]1O", "Potency": "inactive"}, {"molecule": "Cc1cc(O)c(C(C)C)cc1Cl", "Potency": "inactive"}, {"molecule": "CC1(C)CCCC2(C)C1C(OC(=O)/C=C/C=C/C=O)C=C1COC(=O)C12O", "note": "(stereo not given)", "Potency": "5.02 µM (active)"}, {"molecule": "C[C@@H]1CCC2C(C)(C)[C@H](O)[C@H](O)C[C@]2(C)[C@@]12Cc1c(O)cc3c(c1O2)CN(CCCC(=O)O)C3=O", "note": "(stereo not given in full)", "Potency": "inactive"}, {"molecule": "COC12CC3C(C(C)C1=CC(=O)O2)C(O)C(OC(C)=O)C1C(C)(C)C(OC(C)=O)CCC31C", "note": "(stereo not given)", "Potency": "inactive"}, {"molecule": "C[C@@H]1C[C@@H]2O[C@H]2/C=C\\C=C\\C(=O)Cc2c(Cl)c(O)cc(O)c2C(=O)O1", "Potency": "0.0404 µM (active)"}, {"molecule": "CC1(C)CCC[C@@]2(C)[C@H]1[C@H](O)C=C1COC(=O)[C@@]12O", "Potency": "inactive"}, {"molecule": "C/C=C(/C)C(=O)OC1C2OC2C2(CO2)C2C3OC(=O)C(C)C3CCC12C", "note": "(stereo not given)", "Potency": "inactive"}, {"molecule": "N#CC(CCCN1CCN(/N=C/c2cccnc2)CC1)(c1ccccc1)c1ccccc1", "Potency": "2.06 µM (active)"}, {"molecule": "O=C(N[C@H]1CCN(C(=O)c2cc(C(F)(F)F)cc(C(F)(F)F)c2)[C@H](Cc2ccc(Cl)cc2)C1)c1ccnc2ccccc12", "Potency": "8.93 µM (active)"}, {"molecule": "CC1(C)CC[C@]2(C(=O)O[C@@H]3O[C@H](CO)[C@@H](O)[C@H](O)[C@H]3O)[C@H](O)C[C@]3(C)C(=CCC4[C@@]5(C)CC[C@H](O[C@@H]6OC[C@@H](O)[C@H](O)[C@H]6O)[C@@](C)(C(=O)O)C5CC[C@]43C)[C@@H]2C1", "note": "(stereo not given in full)", "Potency": "inactive"}, {"molecule": "C=CC1(C)C=C2C(=O)OC(=O)C3=C(CCCC3(C)C)C2(O)CC1", "note": "(stereo not given)", "Potency": "inactive"}, {"molecule": "C=CC(C)(CC/C=C(\\C)C(=O)OC[C@H]1O[C@@H](OC(C)(C=C)CC/C=C(\\C)C(=O)O[C@H]2[C@H](O)[C@@H](O)[C@H](OC(C)(C=C)CC/C=C(\\C)C(=O)O)O[C@@H]2CO)[C@H](O)[C@@H](O)[C@@H]1O)O[C@@H]1O[C@H](CO)[C@@H](O)[C@H](O)[C@H]1O", "note": "(stereo not given in full)", "viability (% of control)": "81.1% [at 9.25 µM] (inactive)"}, {"molecule": "C[C@@H]1O[C@@H](OC[C@H]2O[C@@H](Oc3cc(O)cc4c3C(=O)C(O)(Cc3ccc(O)cc3)O4)[C@H](O)[C@@H](O)[C@@H]2O)[C@H](O)[C@H](O)[C@H]1O", "note": "(stereo not given in full)", "Potency": "inactive"}, {"molecule": "CC(C)=C1C[C@@]2(C)C(=CC1=O)CC[C@@H](O)[C@@H]2C", "Potency": "inactive"}, {"molecule": "CC(C)=CCC[C@](C)(O[C@@H]1O[C@H](CO[C@@H]2O[C@H](CO)[C@@H](O)[C@H](O)[C@H]2O)[C@@H](O)[C@H](O)[C@H]1O)C1CC[C@]2(C)[C@@H]1[C@H](O)CC1[C@@]3(C)CC[C@H](O[C@@H]4O[C@H](CO)[C@@H](O)[C@H](O)[C@H]4O[C@@H]4O[C@H](CO)[C@@H](O)[C@H](O)[C@H]4O)C(C)(C)[C@@H]3CC[C@]12C", "note": "(stereo not given in full)", "viability (% of control)": "64.5% [at 9.25 µM] (inactive)"}, {"molecule": "CN(C/C=C/C#CC(C)(C)C)Cc1cccc2ccccc12", "Potency": "inactive"}, {"molecule": "O=C(O)c1ccnc2cc(C(OCC3CCC(F)(F)CC3)c3ccccc3Cl)[nH]c12", "note": "(stereo not given)", "Potency": "inactive"}, {"molecule": "Cc1ccccc1N1CCN(S(=O)(=O)C[C@]23CC[C@H](C[C@@H]2NC(=O)[C@@H](N)CCS(C)(=O)=O)C3(C)C)CC1", "Potency": "inactive"}, {"molecule": "CC[C@@H](O)C[C@@H]1C(C)=C[C@@H]2CCCC[C@@H]2[C@@]1(C)C(=O)O", "Potency": "inactive"}, {"molecule": "CC1CCC2(OC1)OC1CC3C4CCC5C[C@@H](O[C@@H]6O[C@H](CO[C@@H]7OC[C@@H](O)[C@H](O)[C@H]7O)[C@H](O)[C@H](O)[C@H]6O)CC[C@]5(C)C4CC[C@]3(C)C1C2C", "note": "(stereo not given in full)", "Potency": "inactive"}, {"molecule": "Cc1c(C(=O)NCc2cccnc2)nn(-c2ccc(Cl)cc2Cl)c1-c1ccc(Cl)cc1", "Potency": "inactive"}, {"molecule": "COc1cc(Br)c(Nc2nc(-c3c(C)nc4ncccn34)cs2)c(Br)c1", "Potency": "1.16 µM (active)"}, {"molecule": "CC(c1ncncc1F)C(O)(Cn1cncn1)c1ccc(F)cc1F", "note": "(stereo not given)", "Potency": "inactive"}, {"molecule": "C=C1CN(Cc2ccc(C(=O)Nc3ccccc3N)cc2)C(=O)c2ccccc21", "Potency": "0.651 µM (active)"}, {"molecule": "[N-]=[N+]=N[C@]1(CO)O[C@@H](n2ccc(N)nc2=O)[C@@H](O)[C@@H]1O", "Potency": "inactive"}, {"molecule": "C/C=C/C=C/C(CC(=O)O)Nc1ccc(C=O)cc1", "note": "(stereo not given)", "Potency": "inactive"}, {"molecule": "NC(=O)c1ccc(F)c2c1C[C@@H](N(C1CCC1)C1CCC1)CO2", "Potency": "inactive"}, {"molecule": "c1ccc(-c2[nH]ncc2-c2ccnc3ccccc23)nc1", "Potency": "inactive"}, {"molecule": "C=C1C(OC(C)=O)CCC2(C)CCC(C(C)(C)O)CC12", "note": "(stereo not given)", "Potency": "inactive"}, {"molecule": "CC1C/C=C/C=C\\CCCCC(O)C/C=C/C(=O)O1", "note": "(stereo not given)", "Potency": "inactive"}, {"molecule": "Cc1ccc(NS(=O)(=O)c2ccc3c(c2)CCC(=O)N3)cc1C", "Potency": "11.6 µM (active)"}, {"molecule": "CSCC[C@H](NC(=O)[C@H](CCSC)NC(=O)CNC(=O)[C@H](Cc1ccc(O)cc1)NC(=O)[C@H](Cc1ccccc1)NC(=O)[C@H](CCCN=C(N)N)NC(=O)[C@H](CC(=O)O)NC(=O)[C@@H]1CCCN1C(=O)[C@H](CC(=O)O)NC(=O)[C@@H]1CCCN1C(=O)[C@@H]1CCCN1C(=O)[C@@H](N)CC(=O)O)C(N)=O", "Potency": "inactive"}]}]}
